Tb PGK inh = inhibitors of T. brucei phosphoglycerate kinase. P07378. PGK/GAPDH coupled, Kinase-Glo luminescence, 60 min. Potency, µM (series often up to 57.5 µM), hits mostly inhibitors. 0.043% of 380,000 active. AID 602233; further: nearly all actives have a fitted effect of over 60% in size
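Recombinant glycosomal PGK reaction used 1,3-bisphosphoglycerate generated in-well by GAPDH (100nM final) in 100mM TEA pH 7.6, 5mM MgCl2, 0.01% Tween-20. After 60 minutes at room temperature, ATP was read by Kinase-Glo Plus luminescence end-point.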
FEN1 inh-1 = blocks human flap endonuclease 1 | 0.35% of 390,000 active | Recombinant FEN1 flap cleavage, fluorescence, 15 min | Potency, µM (highest dose often 114 µM), most hits filed as inhibitors | AID 588795; further: nearly all actives have a fitted effect of over 65% in size
Target sequence (P39748 whole entry, looked up): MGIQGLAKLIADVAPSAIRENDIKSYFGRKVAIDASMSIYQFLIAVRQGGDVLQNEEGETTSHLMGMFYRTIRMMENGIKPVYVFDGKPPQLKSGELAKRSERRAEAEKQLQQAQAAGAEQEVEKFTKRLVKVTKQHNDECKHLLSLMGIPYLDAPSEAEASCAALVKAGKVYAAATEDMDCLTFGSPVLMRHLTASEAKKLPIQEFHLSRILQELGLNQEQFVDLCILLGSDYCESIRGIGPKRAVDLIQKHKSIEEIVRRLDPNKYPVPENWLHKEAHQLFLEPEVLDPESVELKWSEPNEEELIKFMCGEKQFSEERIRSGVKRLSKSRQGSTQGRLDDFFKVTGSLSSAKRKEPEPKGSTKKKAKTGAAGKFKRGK
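In this screen, 50 nM flap DNA substrate was added to 10 nM FEN1 pretreated with compound for 15 min at room temperature; cleavage was followed with reads at 0 and 15 min, and Hill fitting gave concentration–response parameters.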
PI4K2A block = PI4K2A (human) kinase inhibition. activity change, negative = inhibition, % at 76.9 µM. purified PI4K2A, ADP-Glo luminescence, 1 h; active compounds read low. Q9BTU6. 0.13% of 420,000 active; in the data active means activity change below about -50%; inconclusive means mostly about -30% to -49%
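PI4K2A activity was measured by ADP-Glo luminescence: enzyme (4 ug/mL stock) and phosphatidylinositol (1.2 mM stock) in Tris pH 7.5/MgCl2/EGTA/Triton X-100 buffer were reacted with ATP (300 microM stock) for one hour at ambient temperature.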
Tb PFK inh = blocks T. brucei phosphofructokinase. Potency, µM (highest dose often 57.5 µM), most hits filed as inhibitors. AID 485367. 0.17% of 330,000 active. T. brucei PFK, ADP-Glo luminescence. O15648; further: nearly all actives have a fitted effect of over 60% in size
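1.25 nM PFK with 0.5 mM F6P and 0.1 mM ATP in 0.1 M TEA pH 8.0, 5 mM MgCl2, incubated 45 min at room temperature; ADP measured by ADP-Glo luminescence; compounds titrated up to 57 uM.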
APEX1 inh = APE1 (human) endonuclease inhibition; Potency, µM (top dose mostly 65.8 µM), usual class: inhibitors; recombinant APE1, TAMRA/BHQ-2 abasic DNA cleavage fluorescence; P27695; 0.35% of 350,000 active; further: nearly all actives have a fitted effect of over 55% in size
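Activity was derived from the fluorescence gain between first and third kinetic reads (60 s intervals, ex 525/em 598 nm) after 50 nM THF-abasic TAMRA/BHQ-2 duplex was added to 0.75 nM APE1 preincubated 15 min with compound.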
TDP1 block = TDP1 (human) enzyme inhibition; Potency, µM (doses to about 130 µM), actives largely listed as inhibitors; AID 485290; 0.28% of 350,000 active; recombinant TDP1, AlphaScreen DNA substrate cleavage; Q9NUW8; further: nearly all actives have a fitted effect of over 40% in size
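AlphaScreen read-out: signal falls as enzyme removes the 3' tyrosine-FITC from a 5'-biotinylated DNA oligo (15 nM, 5 min, RT). Enzyme was E. coli-made recombinant Tdp1 at 1 nM, exposed to compound for 15 min beforehand; beads 10 ug/ml, 10 min.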
FEN1 inh-2 = confirmation of human FEN1 inhibitors; shares compounds with FEN1 inh-1; 79% of 880 active; Potency, µM, usual class: inhibitors; FEN1 flap cleavage, TAMRA/BHQ2 fluorogenic DNA substrate; further: nearly all actives have a fitted effect of over 60% in size
A number is an active result; - = inactive; ? = inconclusive; . = not tested or not shown. This is a sample that favours compounds with a hit; in the whole collection about 0.8% have one here. Unless noted, the call rests on the fitted dose curve; in most records, active means well fitted curve in the direction sought with a large enough effect; inconclusive means small, poorly fitted or top-dose-only effect, or another doubt; inactive means no such curve, though single readings can be large; an effect the other way counts as inactive or inconclusive.

SMILES | Tb PGK inh | FEN1 inh-1 | PI4K2A block | Tb PFK inh | APEX1 inh | TDP1 block | FEN1 inh-2
CNc1ccc2nc3ccccc3[n+](C)c2c1 | - | ? | ? | - | 21µM | . | 38
N#Cc1c(Oc2cccc(OS(=O)(=O)CCCC(F)(F)F)c2)cccc1C(F)(F)F | . | . | . | . | - | - | .
COCCNC(=O)c1c(N)n(CCC(C)C)c2nc3ccccc3nc12 | - | - | ? | - | - | - | .
CCOC(=O)CNc1ccc(C(=O)OCC)cc1[N+](=O)[O-] | - | - | - | - | - | - | .
COc1cccc(OC)c1-c1nn2c(-c3n[nH]c4c3CCC4)nnc2s1 | . | ? | . | . | . | - | ?
N#CC(C#N)=Cc1ccc(C=C(C#N)C#N)cc1 | - | - | - | - | - | - | 95
C[C@]12CCC3C(CC[C@H]4C[C@@H](O)CC[C@]34C)C1CC[C@@H]2OC(=O)[C@H](N)CCCCN (some centres not stated) | - | ? | - | - | - | - | 43
CC(C)(c1ccc(OCC2CO2)cc1)c1ccc(OCC2CO2)cc1 (configuration not stated) | . | . | . | . | ? | - | .
COc1ccc2c(c[n+](C)c3c4cc5c(cc4ccc23)OCO5)c1OC | . | ? | - | . | - | - | .
CC(=O)CC(c1ccccc1)c1c(O)c2cccc(O)c2oc1=O (configuration not stated) | . | . | . | . | - | - | .
Cc1cccc(-n2c(C)n[nH]c2=S)c1C | - | - | - | . | - | . | .
CCOC(=O)c1ccc(N=Cc2c(O)n(-c3ccc(OC)cc3)c(=S)[nH]c2=O)cc1 | - | ? | - | - | - | - | 9.5
Cc1ccccc1-n1c(C)cc(/C=C2/C(=O)NC(=O)N(Cc3ccco3)C2=O)c1C | . | - | - | - | - | - | ?
